The values below come from PubChem BioAssay.

For experiment [1], the system named is Human papillomavirus type 1a protein E7 (residues 44-93). Description: small molecules binding HPV E7 44-93 – biochemical, small-molecule microarray, residues 44-93, 635 nm fluorescence, primary screen (AID 1108).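 Also: E7 fragment applied at 1 µg/mL in TBST for 1 h at 4 C; score combines spot fluorescence with its signal to noise ratio.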 The settings on record: fluorescence 635 nm, higher = more signal.
A short description of experiment [2]: hepatitis C replication reporter changes, two-sided – Huh7 cells, luciferase reporter, HCV replication inhibitor project, primary screen (AID 1109).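 Also: huh7 hepatoma cells harbouring a luciferase neomycin HCV replicon reporter; luciferase luminescence as measure of HCV replicon replication; test concentration not given here.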 The settings on record: Huh7 HCV replicon luciferase reporter, 48 h; higher = more signal. Background: Reporter assays use an easily measured gene product as a stand-in for the process of interest.
The target in experiment [3] is Left-right determination factor 2 (Homo sapiens) (UniProt O00292). Description: small molecules binding LEFTY2 protein – biochemical, small-molecule microarray, 635 nm fluorescence scan, primary screen (AID 1110). The settings on record: higher = more signal.
Chain of Left-right determination factor 2 (Homo sapiens) (O00292 whole entry, looked up): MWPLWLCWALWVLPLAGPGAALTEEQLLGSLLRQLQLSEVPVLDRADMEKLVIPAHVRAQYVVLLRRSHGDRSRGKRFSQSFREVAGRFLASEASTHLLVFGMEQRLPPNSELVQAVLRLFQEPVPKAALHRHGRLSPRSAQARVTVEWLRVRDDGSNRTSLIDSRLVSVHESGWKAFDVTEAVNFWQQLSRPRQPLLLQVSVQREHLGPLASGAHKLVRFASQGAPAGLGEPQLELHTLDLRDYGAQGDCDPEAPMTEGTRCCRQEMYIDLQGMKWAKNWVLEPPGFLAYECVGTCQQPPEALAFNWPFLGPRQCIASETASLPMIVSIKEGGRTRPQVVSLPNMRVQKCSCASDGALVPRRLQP
For experiment [4], the target named is Calmodulin-1 (Homo sapiens) (UniProt P0DP23). Description: small molecules binding calmodulin-1 with EGTA – biochemical, small-molecule microarray, Cy5-labelled CALM1, profiling panel (AID 1111).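 Also: labelled calmodulin applied in Tris saline Tween buffer holding calcium plus EGTA and DTT.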 The settings on record: Cy5-CALM1 binding fluorescence, higher = more signal.
Experiment [5] has the same target. As to the kind of experiment: small molecules binding Ca-loaded calmodulin-1 – biochemical, small-molecule microarray, Cy5-labelled CALM1, plus calcium, artefact control for SMM control-protein annotation, profiling panel (AID 1112).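 Also: score merges spot fluorescence with signal to noise from triplicate slides.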 To be noted: Cy5-CALM1 binding fluorescence, higher = more signal.
Experiment [6] is described as follows: probe aWnt5a binding to arrayed compounds – biochemical, biotinylated probe, 635/667 nm fluorescence, primary screen (AID 1113).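 Also: score merges 667 nm fluorescence intensity with signal-to-noise per printed feature.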 The settings on record: small-molecule microarray, higher = more signal.
The nature of experiment [7]: probe aShh binding to arrayed compounds – biochemical, biotinylated probe, 635/667 nm fluorescence, primary screen (AID 1114).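 Also: probe is biotin-labelled aShh protein from a stem cell growth factor screen; measures binding of labelled protein to compounds printed on the slide; score merges feature fluorescence at 667 nm with signal-to-noise.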 To be noted: small-molecule microarray, higher = more signal.
Experiment [8] in a line: probe aNog binding to arrayed compounds – biochemical, biotinylated probe, 635/667 nm fluorescence, primary screen (AID 1115).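 Also: probe is biotinylated aNog protein used at 0.15 µg/mL for 1 h at 4 C; z-score combines 667 nm fluorescence of each spot with its signal to noise.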 To be noted: small-molecule microarray, higher = more signal.
Experiment [9] addresses Torsin-1A-interacting protein 1 (Homo sapiens) (UniProt Q5JTV8). Description: compound microarray binding of lysate hLAP1 – cell lysate, small-molecule microarray, COS7 lysate, 635/667 nm fluorescence, primary screen (AID 1116). The settings on record: 635 nm fluorescence, higher = more signal.
Experiment [10] has as its target Alpha-bungarotoxin (Bungarus multicinctus) (UniProt P60615). As to the kind of experiment: compounds binding labelled alpha-BTX control protein – biochemical, small-molecule microarray, Alexa647 label, 635/667 nm fluorescence, artefact control for SMM control protein annotation, profiling panel (AID 1117). To be noted: alpha-BTX-A647 binding fluorescence, higher = more signal.

In experiment [11] the target is Albumin (Bos taurus) (UniProt P02769). As to the kind of experiment: compounds binding labelled BSA control protein – biochemical, small-molecule microarray, Alexa647 label, 635/667 nm fluorescence, artefact control for SMM control protein annotation, profiling panel (AID 1118).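 Also: score merges 667 nm emission intensity and signal-to-noise per printed compound spot.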 The settings on record: BSA-A647 binding, fluorescence 635 nm, higher = more signal.
Chain of Albumin (Bos taurus) (P02769 whole entry, looked up): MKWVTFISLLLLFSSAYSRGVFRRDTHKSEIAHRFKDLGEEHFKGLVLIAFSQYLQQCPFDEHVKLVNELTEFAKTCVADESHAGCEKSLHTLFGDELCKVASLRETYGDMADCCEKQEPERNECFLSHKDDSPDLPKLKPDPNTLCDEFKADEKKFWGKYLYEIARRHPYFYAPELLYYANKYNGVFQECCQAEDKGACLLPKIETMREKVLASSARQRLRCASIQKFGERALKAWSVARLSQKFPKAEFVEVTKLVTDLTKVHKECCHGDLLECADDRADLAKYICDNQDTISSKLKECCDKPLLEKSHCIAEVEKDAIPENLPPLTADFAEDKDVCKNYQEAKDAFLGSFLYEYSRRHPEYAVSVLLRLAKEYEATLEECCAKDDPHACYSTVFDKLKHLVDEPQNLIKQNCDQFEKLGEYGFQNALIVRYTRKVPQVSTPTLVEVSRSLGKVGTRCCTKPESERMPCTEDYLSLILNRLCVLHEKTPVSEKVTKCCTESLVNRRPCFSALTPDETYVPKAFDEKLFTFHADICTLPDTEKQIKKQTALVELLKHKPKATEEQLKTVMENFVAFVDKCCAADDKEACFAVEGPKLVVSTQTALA
A short description of experiment [12]: probe aXIP binding to arrayed compounds – biochemical, NeuroSMM set, 635/667 nm fluorescence, primary screen (AID 1119).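 Also: probe is the protein aXip251-270 applied at 1 µg/mL to compound-printed slides; binding of probe to printed compounds measured as 667 nm fluorescence plus signal to noise.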 To be noted: small-molecule microarray, higher = more signal, called active from +8 up or from −8 down.
A short description of experiment [13]: probe aNOTCH3 binding on compound microarray – biochemical, small-molecule microarray, 635/667 nm fluorescence, primary screen (AID 1120).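 Also: probe is a biotin-tagged antibody raised against NOTCH3 rather than NOTCH3 protein; score merges spot fluorescence near 667 nm with spot signal to noise.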 The settings on record: higher = more signal.
A short description of experiment [14]: probe aNOTCH2 binding on compound microarray – biochemical, small-molecule microarray, 635/667 nm fluorescence, primary screen (AID 1121).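 Also: score merges feature fluorescence read at 667 nm with its signal to noise.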 The settings on record: higher = more signal.
For experiment [15], the target named is Carbonic anhydrase 2 (Homo sapiens) (UniProt P00918). Description: compounds binding carbonic anhydrase 2 – biochemical, small-molecule microarray, Alexa647-labelled CAII, profiling panel (AID 1122). To be noted: CAII-A647 binding fluorescence, higher = more signal.
Experiment [16] is described as follows: COS7 lysate on small-molecule microarray, probe aHis, 635 nm (AID 1123).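 Also: z-score combines 667nm fluorescence intensity with signal-to-noise per printed compound spot.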 To be noted: COS7 cell lysate, fluorescence, higher = more signal.
Experiment [17] can be described thus: probe aLAP1 signal on lysate-treated microarray – cell lysate, small-molecule microarray, COS7 lysate, primary screen (AID 1124).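 Also: lysate comes from COS7 cells expressing LAP1 and is applied at 0.3 µg/mL; score merges spot fluorescence near 667 nm with signal-to-noise over triplicate slides.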 To be noted: probe aLAP1, fluorescence, higher = more signal.
The subject of experiment [18] is Sam68 (KHDRBS1). As to the kind of experiment: compounds binding KHDRBS1 protein – biochemical, small-molecule microarray, 635 nm fluorescence, primary screen (AID 1125).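 Also: score merges 667 nm channel intensity with signal to noise over triplicate slides.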 The settings on record: higher = more signal.
Experiment [19] relates to Chordin-like protein 2 (CHRDL2). As to the kind of experiment: compounds binding chordin-like 2 – biochemical, small-molecule microarray, 635 nm fluorescence, primary screen (AID 1126).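 Also: printed compound slides probed with Chrdl2 protein at 4 µg/mL for 1 h at 4 C; score merges 667 nm emission intensity with signal to noise over three replicate slides.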 The settings on record: fluorescence 635 nm, higher = more signal.
Experiment [20] deals with Concanavalin-A (Canavalia ensiformis) (UniProt P02866). Description: compounds binding concanavalin A lectin – biochemical, small-molecule microarray, Alexa647 label, 635 nm, artefact control for SMM control protein annotation, primary screen (AID 1127).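 Also: z combines 667 nm emission intensity with signal-to-noise across three replicate slides.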 The settings on record: ConA-A647 binding fluorescence, higher = more signal.
Chain of Concanavalin-A (Canavalia ensiformis) (P02866 whole entry, looked up): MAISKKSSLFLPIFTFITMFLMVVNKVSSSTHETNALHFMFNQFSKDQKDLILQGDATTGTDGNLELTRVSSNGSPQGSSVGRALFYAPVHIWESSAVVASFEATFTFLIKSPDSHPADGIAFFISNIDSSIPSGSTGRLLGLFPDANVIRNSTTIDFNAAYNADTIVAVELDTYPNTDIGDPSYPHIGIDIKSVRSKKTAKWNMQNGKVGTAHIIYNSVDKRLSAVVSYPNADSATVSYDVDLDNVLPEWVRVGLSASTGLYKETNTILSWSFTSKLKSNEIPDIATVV

The source made the active and inactive calls.

Chain of Torsin-1A-interacting protein 1 (Homo sapiens) (Q5JTV8 whole entry, looked up): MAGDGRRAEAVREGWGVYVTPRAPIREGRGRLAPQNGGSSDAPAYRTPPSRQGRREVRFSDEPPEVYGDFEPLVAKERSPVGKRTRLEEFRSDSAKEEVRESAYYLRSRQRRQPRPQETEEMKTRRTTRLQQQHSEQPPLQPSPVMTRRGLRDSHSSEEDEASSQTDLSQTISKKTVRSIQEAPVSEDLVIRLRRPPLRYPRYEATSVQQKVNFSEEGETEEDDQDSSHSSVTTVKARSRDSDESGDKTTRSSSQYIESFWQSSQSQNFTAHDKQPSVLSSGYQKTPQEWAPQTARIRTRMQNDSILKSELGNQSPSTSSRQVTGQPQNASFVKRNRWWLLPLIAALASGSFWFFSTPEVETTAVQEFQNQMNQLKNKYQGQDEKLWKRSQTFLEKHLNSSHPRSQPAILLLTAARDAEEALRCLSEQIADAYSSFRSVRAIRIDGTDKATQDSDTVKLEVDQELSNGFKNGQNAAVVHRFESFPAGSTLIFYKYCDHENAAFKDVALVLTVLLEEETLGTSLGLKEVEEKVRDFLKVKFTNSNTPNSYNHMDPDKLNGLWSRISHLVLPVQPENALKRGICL
Chain of Alpha-bungarotoxin (Bungarus multicinctus) (P60615 whole entry, looked up): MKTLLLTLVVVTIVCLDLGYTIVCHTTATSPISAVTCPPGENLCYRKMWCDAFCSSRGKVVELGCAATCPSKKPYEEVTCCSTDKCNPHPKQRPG

Consider `O=C(O)[C@]1(CCS(=O)(=O)c2ccccc2)N=C(c2ccc(OCCCO)cc2)O[C@@H]1c1ccccc1`, for which the composite z-score was 0.0626 in experiment [1]; -0.004 in experiment [3]; 0.737 in experiment [4]; 0.4 in [5]; 0.0216 in experiment [6]; -0.0322 in experiment [7]. Besides, the composite z-score in experiment [8] was 1.82; in [9], -0.357; in experiment [10], -0.0315; in experiment [11], 0.815; in experiment [13], 0.196; in experiment [14] it was 0.197. Also, the composite z-score in [15] is 0.858; in [16] it was 2.59; in experiment [17] it was 0.341; in experiment [18], 0.541; in experiment [19], -0.0616; in [20], -0.251. The compound further came in with a z-score in experiment [2] of -0.0254. For the same compound, the composite Z-score in [12] was 0.207 (inactive).
Regarding `CC(C)(C)OC(=O)CC[C@@]1(C(=O)N2CCCCC2)N=C(c2ccc(OCCCO)cc2)O[C@@H]1c1ccccc1CN=[N+]=[N-]`, the composite z-score was determined as 1.46 in [1]; 0.0083 in experiment [3]; 1.88 in experiment [4]; 0.709 in experiment [5]; 0.0629 in [6]; 0.199 in [7]. In addition, the composite z-score was -0.685 in experiment [8]; 2.04 in [9]; 2.27 in [10]; 1.03 in experiment [11]; 0.359 in [13]; 0.13 in experiment [14]. For the same compound, the composite z-score in [15] is 0.597; in [16] it was 2.99; in experiment [17], 0.639; in experiment [18], 1.29; in [19] it was -0.813; in experiment [20] it was 1.18. In experiment [2], the z-score was -2.36. Moreover, in experiment [12], the composite Z-score is 0.18 (inactive).
As for `COC(=O)[C@@]1(Cc2ccc(OC)cc2)[C@H]2c3cc(C(=O)N4CCCC4)n(Cc4ccc(C)o4)c3C[C@H]2CN1C(=O)c1ccccc1`, the composite z-score is 1.2 in [1]; -0.242 in experiment [3]; 0.493 in [4]; 0.0918 in experiment [5]; 0.457 in [6]; 0.444 in [7]. Further, the composite z-score in experiment [8] is -0.504; in [9] it was 0.762; in experiment [10], 0.287; in [11], 0.963; in experiment [13], 0.74; in experiment [14], 0.0489. Besides, the composite z-score in experiment [15] was 0.614; in [16] it was 1.23; in [17], 0.0793; in experiment [18], 0.762; in experiment [19] it was -0.425; in experiment [20] it was 0.88. The same compound gave a z-score in [2] of -3.68. Besides, in [12], the composite Z-score is -0.282 (inactive).
With `C=C(COC)C(=O)CC[C@H](OC(=O)c1ccccc1-c1ccccc1C(=O)O)c1ccc(OCCO)cc1`, the composite z-score is 0.701 in experiment [1]; 0.419 in experiment [3]; 0.0421 in experiment [4]; -0.774 in [5]; -0.148 in [6]; 0.351 in [7]. For the same compound, the composite z-score in experiment [8] was 0.229; in experiment [9], 3.05; in [10], 1.16; in [11], 0.369; in experiment [13] it was 0.0628; in experiment [14], -0.117. The composite z-score in [15] was determined as 0.425; in experiment [16] it was 0.276; in experiment [17], 1.12; in [18] it was 1.09; in experiment [19], 0.498; in [20], 0.527. Besides, the z-score in experiment [2] was -1.06. In addition, in experiment [12], the composite Z-score is 0.161 (inactive).
`COCCOC(=O)N1C(=O)[C@@]2(c3cc(C#CC4(O)CCCCCC4)ccc31)[C@H](C(=O)N1CCN(c3ncccn3)CC1)[C@H]1C(=O)O[C@H](c3ccccc3)[C@H](c3ccccc3)N1[C@@H]2c1ccc(O)cc1`: the composite z-score in experiment [1] was 0.958; in experiment [3] it was -0.28; in experiment [4], 1.56; in experiment [5] it was 1.05; in [6] it was 0.0633; in [7], 0.128. The composite z-score in experiment [8] was -0.261; in [9] it was 1.53; in [10], 1.61; in experiment [11], 0.886; in [13] it was -0.0006; in [14] it was -0.0795. In addition, the composite z-score was 0.35 in experiment [15]; 1.12 in [16]; 0.73 in experiment [17]; 1.22 in experiment [18]; -0.35 in experiment [19]; 1.11 in experiment [20]. The z-score in experiment [2] is -1.69. In addition, the composite Z-score in [12] is 0.528 (inactive).
